Screening data from PubChem.
Most compounds without a hit are left out; they make up all but 8.1% or so of the library.
PINK1 expr mod – modulators of PINK1 expression; Potency, µM (top dose mostly 76.6 µM), for inactives: top-dose activation (PINK1 increase), usual class: activators; PINK1 immunofluorescence, high-content cytometry, 24 h; 410,000 tested, 0.2% active; AID 624263; active = well fitted activation curve with a large enough effect; inconclusive = small, poorly fitted or top-dose-only effect; cell line not stated here; note: % of control where 0% means no effect; nearly all actives have a fitted effect of over 65% in size
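Compound titrations (5 concentrations, 24 h) on a stable cell line; DMSO and CCCP controls. Endpoint: fixed-cell PINK1 immunofluorescence with mitochondrial, cell and nuclear markers, scanned by microplate cytometer.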
RORg inh – inhibitors of mouse ROR gamma transcriptional activity; P51450; AID 2551; Potency, µM (titrated, usually from 53.6 µM), inactives show at the top dose activity change, negative = inhibition, hits mostly inhibitors; Drosophila S2 Gal4-RORgamma UAS-luciferase reporter, 20 h; 310,000 tested, 5.4% active; note: % is set by controls: 0 for no effect and ±100 for the full control effect; nearly all actives have a fitted effect of over 60% in size
Target sequence (P51450 whole entry, looked up, the tested form may be a part): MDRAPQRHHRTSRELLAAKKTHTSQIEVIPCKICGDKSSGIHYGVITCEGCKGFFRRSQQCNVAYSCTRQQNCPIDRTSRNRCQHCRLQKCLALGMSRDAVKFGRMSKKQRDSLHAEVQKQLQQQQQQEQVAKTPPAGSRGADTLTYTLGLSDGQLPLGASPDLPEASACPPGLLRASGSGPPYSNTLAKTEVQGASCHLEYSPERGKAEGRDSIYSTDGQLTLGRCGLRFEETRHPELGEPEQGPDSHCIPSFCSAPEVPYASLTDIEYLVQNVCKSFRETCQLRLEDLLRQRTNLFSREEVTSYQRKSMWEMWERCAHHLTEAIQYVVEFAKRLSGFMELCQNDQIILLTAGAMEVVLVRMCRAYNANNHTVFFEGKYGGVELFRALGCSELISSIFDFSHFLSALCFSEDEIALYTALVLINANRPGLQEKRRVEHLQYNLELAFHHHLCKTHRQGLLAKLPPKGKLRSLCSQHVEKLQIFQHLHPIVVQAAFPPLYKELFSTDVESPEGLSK
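Schneider cells (Drosophila), stable Gal4 DBD–ROR gamma + UAS-luc; 1 hr cmpd preincubation; Cu2+ induction 700 uM final; 20 hr ambient; luminescence.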
Epigenetic reg – regulators of epigenetic silencing causing reporter derepression in mouse cells; murine LDR cells, GFP reporter derepression, 30 h; Potency, µM (titrated, usually from 53.9 µM), without a hit: at the top dose GFP activation, usual class: activators; 280,000 tested, 0.2% active; AID 1865; note: % of control where 0% means no effect; nearly all actives have a fitted effect of over 60% in size
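In this reporter-derepression format, murine cells bearing a silenced integrated CMV-GFP locus incubate with test compound (30 h, 37 C), then are washed and imaged; fluorescent objects of 20–120 um count as induced cells.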
Sfp inh – inhibitors of Bacillus subtilis Sfp phosphopantetheinyl transferase | Q9F4F7 | Biochemical Sfp PPTase activity, qHTS | Potency, µM, without a hit: largest response in the series, negative = inhibition, most hits filed as inhibitors | 310,000 tested, 3.5% active;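 note: the enzyme is Sfp with the accession as filed and its product quenches rhodamine fluorescence; 0% = enzyme reaction without inhibitor and -100% = no enzyme wells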
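Fluorescence-quenching assay: 15 nM Sfp-PPTase preincubated 15 min at room temperature with compound, then 5 uM rhodamine-CoA and 12.5 uM BHQ-2-labelled YbbR peptide added. Fluorescence (ex 525/em 598 nm) read at start and after 30 min; difference gives rate.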
ClpP mod – qHTS Assay for Activators of ClpP; AID 651965, 2013; 340,000 tested, 1.9% active; ATP-dependent Clp protease proteolytic subunit (Bacillus subtilis (strain 168)), P80244; Potency, µM (highest dose often 57.5 µM), inactives show at the highest dose activity change, negative = active; purified B. subtilis ClpP, FRET peptide cleavage, 20 min; active = well fitted falling curve with a large enough effect; inconclusive = small, poorly fitted or top-dose-only effect; inactive = no such curve, though single readings can be large or run the other way; note: the source files actives as falling curves though it sought activators and does not explain the sign; nearly all actives have a fitted effect of over 65% in size
Target sequence (P80244 whole entry, looked up): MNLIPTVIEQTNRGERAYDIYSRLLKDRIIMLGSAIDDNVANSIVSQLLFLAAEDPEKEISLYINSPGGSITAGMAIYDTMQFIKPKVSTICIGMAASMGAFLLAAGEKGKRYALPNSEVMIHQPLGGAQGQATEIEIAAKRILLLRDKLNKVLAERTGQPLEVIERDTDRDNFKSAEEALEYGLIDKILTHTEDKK
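ClpP 10 microg/mL final, pH 8 Tris/KCl buffer with BSA, glycerol, Tween-20; compound pinned in; FRET-FV substrate; RT 20 min; Ex320/Em430; ΔFRET vs ADEP 5.8 microM, DMSO, no enzyme.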
VP16 counter – inhibits Gal4-VP16 luciferase reporter, ROR gamma counter-screen | Drosophila S2 Gal4-VP16 UAS-luciferase, luminescence, 20 h | Potency, µM (titrated, usually from 53.6 µM), inactives show at the highest dose activity, negative = inhibition, usual class: inhibitors | 310,000 tested, 3.5% active | AID 2546;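 note: Gal4-VP16 expression switched on by copper sulfate through the metallothionein promoter; % is set by controls: 0 for no effect and ±100 for the full control effect; nearly all actives have a fitted effect of over 50% in size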
An asterisk follows results filed as active; ? = inconclusive; . = no result shown; [ ] = dose if it differs, or a comment. Unless noted, calls come from the whole dose curve; as a rule, active = well fitted curve in the direction sought with a large enough effect; inconclusive = small, poorly fitted or top-dose-only effect, or another doubt; inactive = no such curve, though single readings can be large; an effect the other way counts as inactive or inconclusive. Potency is the fitted concentration of half-maximal effect.

SMILES	PINK1 expr mod	RORg inh	Epigenetic reg	Sfp inh	ClpP mod	VP16 counter
O=C(NN=Cc1ccc2c(c1)OCO2)c1ccccc1	1.3%	.	.	.	.	.
Cc1ccccc1NC(=O)c1c(C)oc2ccc(O)c(CN3CCN(C)CC3)c12	1.1%	.	-3.0%	.	-1.1%	.
CCOC(=O)N1CCN(Cc2ccc3c(c2)CN(C(=O)c2sc(C)nc2C)CCO3)CC1	0.2%	.	.	.	.	.
Cc1ccc(Cl)cc1N1CCN(C(=O)COc2cc(=O)n(C)c3ccccc23)CC1	2.6%	.	-1.1%	.	-7.8%	.
Cc1cccc(NC(=O)c2cc(-c3ccco3)nc3ccccc23)n1	22.4%	-5.2%	4.5%	22.4µM*	22.4µM*	5.4%
Cc1nc2cc(-c3ccsc3-n3c(C)ccc3C)[nH]n2c(=O)c1Cl	?	0.3%	0.8%	?	-0.9%	7.6%
CS(=O)(=O)NN1C(=O)c2ccccc2NC1c1cccc(O)c1 (stereo not drawn)	0.1%	-1.2%	-1.3%	18.5%	.	3.7%
COc1ccc(OC)c(/C=C/c2c3ccccc3cc[n+]2C)c1	4.2%	.	.	.	-6.3%	.
Oc1ccc(-c2csc(Nc3ncccn3)n2)c(O)c1	1.2%	0.3%	6.8%	50.1µM*	.	-12.6%
CC(=O)c1cccc(NC(=S)NC(=O)c2ccc(C)cc2)c1	10.6%	10µM*	0.1%	-8.2%	.	12.6µM*
CC(C)(C)C(=O)Cn1c(=O)n(-c2ccc(Cl)cc2)c(=O)c2c3c(sc21)CCCC3	0.9%	.	0.2%	.	-1.0%	.
CCN1CCN(c2ccc(S(=O)(=O)N3CCCCC3)cc2NC(=O)COc2ccccc2)CC1	-1.0%	.	.	.	-4.4%	.
c1ccc(Cn2c(NCc3ccccn3)nc3ccccc32)cc1	0.7%	10µM*	1.1%	9.3%	0.2%	-6.4%
COc1ccc(C(CCN(Cc2ccc(OC)c(OC)c2)C(C)=O)c2ccccc2)cc1 (stereo not drawn)	0.1%	?	-0.9%	2.9%	-23.2%	?
CCn1c(SCC(=O)Nc2nc(-c3ccc(C)cc3)cs2)nnc1-c1ccccc1	?	30.8%	-0.9%	1.2%	2.0%	16.5%
CC(C)(C)C1CCc2c(sc(NC(=O)c3noc4c3CCCC4)c2C#N)C1 (stereo not drawn)	-0.9%	.	-1.8%	.	2.2%	.
CCOc1cc(C2C(C#N)=C(N)Oc3n[nH]c(-c4ccncc4)c32)cc([N+](=O)[O-])c1O (stereo not drawn)	-2.1%	8.9%	-5.1%	79.4µM*	.	-12.9%
Nc1cc2nn(-c3ccccc3)nc2cc1Cl	-1.3%	-18.6%	2.0%	39.8µM*	-16.8%	-15.9%[10 µM]
COc1ccc(N2CCN(c3oc(-c4ccccc4C)nc3S(=O)(=O)c3ccccc3)CC2)cc1	2.1%	.	-1.0%	.	-22.5%	.
O=C(N/N=C\c1cc2c(cc1[N+](=O)[O-])OCO2)c1cccs1	29.1%	-5.9%	.	16.6%	0.3%	-2.6%
OCCN1CCN(C(=S)c2ccc(Cl)c(Cl)c2)CC1	-2.0%	6.3%[0.365 µM]	-0.9%	3.16µM*	1.0%	.
O=C(COc1ccc(Cl)cc1Cl)NNC(=S)NCc1ccco1	0.5%	3.16µM*	4.4%	9.0%	-2.4%	?
CCCCOc1cccc(NC(=O)c2cccc(C(=O)Nc3cccc(OCCCC)c3)c2)c1	0.0%	.	0.0%	.	4.3%	.
Cc1ccc(NC(=O)c2c(C)oc3ccc(O)c(CN(C)Cc4ccccc4)c23)c(C)c1	2.0%	.	-1.9%	.	-3.9%	.
CCOc1ccc(-n2c(-c3ccccc3)c[nH]c2=S)cc1	2.2%	2µM*	.	-24.0%	.	5.62µM*
SMILES	PINK1 expr mod	RORg inh	Epigenetic reg	Sfp inh	ClpP mod	VP16 counter
CCOC(=O)C1(Cc2cccc(OC)c2)CCN(Cc2cccnc2)CC1	0.2%	11.2µM*	-1.1%	21.9%	.	-17.6%
CCN1CCCc2cc(CN(CCN3CCOCC3)C(=S)Nc3ccc(OC)cc3)ccc21	3.8%	?	15.8%	21.4%	-1.3%	0.3%[10 µM]
Cc1ccc(C)c(S(=O)(=O)Nc2ccc(S(=O)(=O)Nc3ncccn3)cc2)c1	5.8%	.	.	.	-0.6%	.
CC(C)CCCC(C)CCCC(C)CCCC(C)C(=O)O (stereo not drawn)	.	3.5%	.	-14.7%	.	-13.0%
CC(O)(COc1ccccc1)c1ccc2c(c1)CN(Cc1ccc3nsnc3c1)CCO2 (stereo not drawn)	-0.3%	.	.	.	.	.
CCC1(C2CCN(Cc3cc4ccccc4o3)CC2)NC(=O)N(CC2COc3ccccc3O2)C1=O (stereo not drawn)	-0.2%	.	.	.	.	.
CCN(CC)S(=O)(=O)c1ccc(C(=O)NCCSc2c(-c3ccc(F)cc3)[nH]c3ccccc23)cc1	1.1%	.	-0.4%	.	-6.4%	.
CCc1ccc2[nH]c(=O)c(C(c3nnnn3CCOC)N3CCN(c4ccccc4F)CC3)cc2c1 (stereo not drawn)	1.5%	42.8%	1.0%	8.91µM*	-17.3%	-2.6%
CNC(=S)N/N=C(\C)c1ccc(C)c(C)c1	4.4%	1.78µM*	0.0%	?	-3.1%	5.01µM*
O=C(Nc1cc(Cl)ccc1-n1cncn1)c1ccc([N+](=O)[O-])s1	5.01µM*	-26.5%	.	-8.4%	3.6%	?
Cc1occc1C(=O)O/N=C(\N)c1ccccc1	0.6%	?	0.0%	6.0%	.	10µM*
COc1ccc(C2=Nc3ccccc3N(C(=O)c3ccc4c(c3)OCO4)C2C(=O)NCc2ccccc2)cc1 (stereo not drawn)	.	.	.	.	4.7%	.
S=C(c1ccc(-c2ccc(Br)cc2)o1)N1CCOCC1	0.2%	-1.9%	-1.0%	35.5µM*	.	-9.0%
OCc1cn(-c2ccccc2)nc1-c1ccc2c(c1)OCCO2	-2.1%	?	-1.0%	0.5%	28.2µM*	12.0%
Cc1ccc(S(=O)(=O)N(C)CCCN(C)c2nc(-c3cccs3)nc3ccccc23)cc1	3.7%	.	.	.	?	.
Cc1ccc(NC(=O)c2sc(Cl)nc2-c2ccccc2)cc1	3.0%	1.7%	0.9%	1.8%	-2.7%	-17.0%
C/C(=N\NC(=O)c1nnn(-c2nonc2N)c1-c1ccccc1)c1ccccc1O	1.8%	1.78µM*	.	-3.5%	8.3%	6.31µM*
CC(C)Nc1nc(NC(C)C)nc(N(C)N)n1	2.1%	-1.2%	-2.9%	12.7%	-1.2%	8.8%
C=CCOC(=O)COc1ccc2c(C)c(C)c(=O)oc2c1	1.4%[38.3 µM]	-16.2%	0.0%	-5.7%	12.6µM*	-2.8%
COc1ccc(C2CC(=O)Nc3cc(OC)c(OC)cc32)cc1 (stereo not drawn)	1.8%	.	.	.	0.2%	.
